Experimental data as given in PubChem BioAssay (Tox21).
Several values for one entry are separate records, joined by “and”; a condition that tells them apart may be missing. Equal entries are not always repeated. Records with an inconclusive call do not appear. Where a call stands in place of a potency, no number is given. A structure can be active in one record and inactive in another. Activity calls are given as the source filed them. Calls follow the shape of the dose curve; as a rule, active = well fitted inhibition curve with a large enough effect in the repeat runs; inconclusive = weak or mixed curves; inactive = no such curve, though single readings can be large or run the other way.
Potency is read from the fitted curve at half-maximal effect.

Each molecule was assayed against Cytochrome P450 3A4 (Homo sapiens) (UniProt P08684) (assay: Cytochrome P450 Family 3 Subfamily A Member 4 (CYP3A4) small molecule antagonists: luciferase reporter qHTS assay (AID 1671201; also: nearly all actives have a fitted effect of over 50% in size)). Conditions: P450-Glo CYP3A4 enzyme, luciferin luminescence, 1 h; series mostly up to 115 µM; activity change, negative = inhibition: at the top concentration.
Chain of Cytochrome P450 3A4 (Homo sapiens) (P08684 whole entry, looked up): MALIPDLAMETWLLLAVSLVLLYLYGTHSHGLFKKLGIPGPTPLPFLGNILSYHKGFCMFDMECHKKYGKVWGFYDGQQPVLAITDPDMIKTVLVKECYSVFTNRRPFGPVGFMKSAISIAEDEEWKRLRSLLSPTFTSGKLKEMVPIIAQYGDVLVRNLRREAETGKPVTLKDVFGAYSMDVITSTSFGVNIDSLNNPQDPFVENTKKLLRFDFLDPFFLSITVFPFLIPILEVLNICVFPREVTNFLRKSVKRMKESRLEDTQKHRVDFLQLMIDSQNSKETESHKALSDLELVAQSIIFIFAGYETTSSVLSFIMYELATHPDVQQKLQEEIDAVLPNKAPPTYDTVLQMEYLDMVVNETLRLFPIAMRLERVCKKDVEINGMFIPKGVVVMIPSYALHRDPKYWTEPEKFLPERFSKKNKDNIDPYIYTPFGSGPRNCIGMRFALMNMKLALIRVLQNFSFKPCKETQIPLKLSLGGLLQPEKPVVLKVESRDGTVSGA
Method in brief: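 Relative luminescence units after 20 min with luciferin detection reagent served as read-out. Beforehand, CYP3A4 turned over a proluciferin substrate for 1 h at room temperature with NADPH regeneration, following 10 min compound preincubation.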
For `CC(=O)[C@H]1CC[C@H]2[C@@H]3CC=C4C[C@@H](O)CC[C@]4(C)[C@H]3CC[C@]12C`, the Potency was “inactive”. In the case of `CCC(=O)O[C@H]1[C@H](O[C@@H]2[C@@H](C)[C@H](O[C@H]3C[C@@](C)(OC)[C@@H](O)[C@H](C)O3)[C@@H](C)C(=O)O[C@H](CC)[C@@](C)(O)[C@H](O)[C@@H](C)C(=O)[C@H](C)C[C@@]2(C)O)O[C@H](C)C[C@@H]1N(C)C`, the Potency is reported as 265 nM (active) and 2.75 µM (active). For `CC1(C)C(C=C(Cl)Cl)C1C(=O)OCc1cccc(Oc2ccccc2)c1` (stereo not given), the Potency was “inactive”. For `CC(=O)Oc1ccc(C(c2ccc(OC(C)=O)cc2)c2ccccn2)cc1`, the “activity change, negative = inhibition” value was -26.2% [at 52.9 µM] (inactive). For `COc1ccc(-c2coc3cc(O)cc(O)c3c2=O)cc1`, the Potency was 20.2 µM (active) and 35.6 µM (active). With `O=C(O)c1ccc(O)cc1` the Potency was “inactive”. In the case of `CCC(Cc1c(I)cc(I)c(N)c1I)C(=O)O` (stereo not given), the Potency is reported as “inactive”. `CC(C)(C)c1cccc(C(C)(C)C)c1O` was tested, and the Potency was “inactive”. For `C1CN(SSN2CCOCC2)CCO1`, the Potency was “inactive”. For `CN(Cc1cnc2nc(N)nc(N)c2n1)c1ccc(C(=O)N[C@@H](CCC(=O)O)C(=O)O)cc1`, the Potency was “inactive”. With `COC(=O)C(C)Oc1ccc(Oc2ncc(C(F)(F)F)cc2Cl)cc1` (stereo not given) the “activity change, negative = inhibition” value was 33.2% (inactive). For `NCCOCCO`, the Potency was “inactive”. In the case of `CC(=O)O[C@]1(C(C)=O)CC[C@H]2[C@@H]3C=C(Cl)C4=CC(=O)CC[C@]4(C)[C@H]3CC[C@@]21C`, the Potency is reported as “inactive”. With `CCCOCCO` the Potency was “inactive”. With `NCCN` the Potency was 81.2 µM (active) and inactive. `Cc1ccc(S(=O)(=O)NCl)cc1` was tested, and the Potency was “inactive”. `CN(C)/N=N/c1nc[nH]c1C(N)=O` was tested, and the Potency was “inactive”. With `CC(C)[N+](C)(CCOC(=O)C1c2ccccc2Oc2ccccc21)C(C)C` the Potency was “inactive”. With `Nc1ccc(O)c(N)c1` the Potency was 63.3 µM (active). With `COC(=O)c1ccc(C)cc1` the Potency was “inactive”. In the case of `Cc1ccc([N+](=O)[O-])c(C)c1`, the Potency is reported as “inactive”. For `C=CCOC(=O)C(=C)C`, the Potency was “inactive”. With `C[C@]12C=CC(=O)C=C1CC[C@H]1[C@@H]3C[C@@H](O)[C@](O)(C(=O)CO)[C@@]3(C)C[C@H](O)[C@@]12F` the “activity change, negative = inhibition” value was -18.2% [at 52.9 µM] (inactive). With `CC(C)=CCO` the Potency was “inactive”. `c1ccc2cc3ccccc3cc2c1` was tested, and the Potency was “inactive”. In the case of `Cc1ccc(N)c([N+](=O)[O-])c1`, the “activity change, negative = inhibition” value is reported as -5.85% (inactive). `Oc1ccc(C(c2ccc(O)cc2)C(Cl)(Cl)Cl)cc1` was tested, and the Potency was 17.8 µM (active) and 20 µM (active). `O=C(O)c1cc(=O)[nH]c(=O)[nH]1` was tested, and the Potency was “inactive”. For `CCCCCCCCCCCCCO`, the Potency was “inactive”. With `CCCCCCCCCCCCO` the Potency was “inactive”. `CC1=CC(C)(C)Nc2ccccc21` was tested, and the Potency was 2.75 µM (active). With `CCCCCCC(C)O` (stereo not given) the Potency was “inactive”. With `CC(=O)OC(C)C` the Potency was “inactive”. `CCC/C=C/C=O` was tested, and the “activity change, negative = inhibition” value was 5.02% (inactive). With `Cc1ccc(C)c(O)c1` the Potency was “inactive”.
